Among all 39,000 compounds or so, about 1,500 (3.8%) were called active. The sample as a whole holds a higher share of actives than the screen did.

The assay concerns HSkMC (human skeletal muscle cells). Nature of the assay: cytotoxicity call (relative viability < 0.9). As to conditions: 10 µM.
Take `CC(C)Oc1ccc(CCN)cc1`: the cytotoxicity call is “inactive”.

For the molecule `N#Cc1c(Cl)c(Cl)c(Cl)c(C#N)c1Cl`, the cytotoxicity call was “active”.

As for `CNCc1cccnc1`, the cytotoxicity call was “inactive”.

`C[N+]12CCC(CC1)C(OC(=O)C(O)(c1ccccc1)c1ccccc1)C2.[Br-]` (stereo unspecified): the cytotoxicity call was “inactive”.

For the molecule `Cc1ncc(CNC(=O)N(CCCl)[NH2+][O-])c(N)n1`, the cytotoxicity call is “inactive”.

On to `O=C(CBr)N1CC([N+](=O)[O-])([N+](=O)[O-])C1`, for which the cytotoxicity call was “inactive”.

For the molecule `Oc1cc(Cl)ccc1Oc1ccc(Cl)cc1Cl` [listing 1 of 2 here], the cytotoxicity call was “active”.

In the case of `NC(=O)c1ccc(N)nc1`, the cytotoxicity call was “inactive”.

For the molecule `CC(=O)OC[C@]12CCC(C)=C[C@H]1O[C@@H]1[C@H](O)[C@@H](OC(C)=O)[C@@]2(C)[C@]12CO2`, the cytotoxicity call is “active”.

Consider `C[C@@H]1CC[C@@]2(OC1)O[C@H]1[C@@H](O)[C@H]3[C@H]4CC[C@H]5C[C@H](O[C@@H]6O[C@H](CO)[C@H](O[C@@H]7O[C@H](CO)[C@@H](O)[C@H](O[C@@H]8OC[C@@H](O)[C@H](O)[C@H]8O)[C@H]7O[C@@H]7O[C@H](CO)[C@H](O)[C@H](O[C@@H]8O[C@H](CO)[C@@H](O)[C@H](O)[C@H]8O)[C@H]7O)[C@H](O)[C@H]6O)[C@H](O)C[C@]5(C)[C@@H]4CC[C@]3(C)[C@H]1[C@@H]2C`, for which the cytotoxicity call is “inactive”.

On to `NC(=O)c1cn([C@@H]2O[C@H](CO)[C@@H](O)[C@H]2O)c2ncnc(N)c12`, for which the cytotoxicity call was “inactive”.

For `COP(=O)(OC)OC(Br)C(Cl)(Cl)Br` (stereo unspecified), the cytotoxicity call is “inactive”.

Consider `C(=N/C12CN3CN(CN(C3)C1)C2)/c1cccnc1`, for which the cytotoxicity call is “inactive”.

For the molecule `CCN1C[C@H]2CN(Cc3nccn3C)C[C@H]2C1=O`, the cytotoxicity call is “inactive”.

Regarding `COC(=O)C[C@H]1CC[C@H]2NC[C@H](O)COC[C@@H]2O1`, the cytotoxicity call was “inactive”.

In the case of `CC(C)CCC[C@]1(C)C=Cc2c(O)c3c(c(CCC(C)C)c2O1)O[C@]12[C@H](C[C@@H]4C[C@H]1C(C)(C)O[C@]2(CC[C@@H](C)C(=O)O)[C@@H]4O)C3=O`, the cytotoxicity call was “inactive”.

For `Nc1ccc2c(c1)Cc1ccccc1-2`, the cytotoxicity call is “inactive”.

`O=C1CO[C@]2(CNCCOC2)CN1CC1CC1`: the cytotoxicity call is “inactive”.

As to `CCC1=C[C@@H]2[C@H](C1)C[C@]2(CN)CC(=O)O`, the cytotoxicity call was “inactive”.

In the case of `CC(C)(C#N)O[C@@H]1O[C@H](CO)[C@@H](O)[C@H](O)[C@H]1O`, the cytotoxicity call was “inactive”.

In the case of `CC1OC(OC2CC(O)C3(CO)C4C(O)CC5(C)C(C6=CC(=O)OC6)CCC5(O)C4CCC3(O)C2)C(O)C(O)C1O.O.O.O.O.O.O.O.O` (stereo unspecified), the cytotoxicity call was “active”.

For `[N-]=[N+]=NCc1ccccc1C[C@]1(C(=O)N2CCOCC2)N=C(c2ccc(OCCCO)cc2)O[C@H]1c1ccccc1N=[N+]=[N-]`, the cytotoxicity call is “inactive”.

Take `CCN1C(=O)/C(=C/c2ccc[nH]2)C(=O)NC1=S`: the cytotoxicity call was “inactive”.

Turning to `C[C@@H]1CC[C@@]2(OC1)O[C@H]1C[C@H]3[C@@H]4CC=C5C[C@@H](O[C@@H]6O[C@H](CO)[C@@H](O[C@@H]7O[C@@H](C)[C@H](O)[C@@H](O)[C@H]7O)[C@H](O)[C@H]6O[C@@H]6O[C@@H](C)[C@H](O)[C@@H](O)[C@H]6O)CC[C@]5(C)[C@H]4CC[C@]3(C)[C@H]1[C@@H]2C`, the cytotoxicity call is “active”.

`C[C@H](CO)N1C[C@H](C)[C@@H](CN(C)C(=O)Oc2ccc3ccccc3c2)OCc2cnnn2CCCC1=O`: the cytotoxicity call was “inactive”.

`CI.O=C(COc1ccc(Cl)cc1Cl)OC[C@H]1CCCN2CCCC[C@@H]12`: the cytotoxicity call is “inactive”.

As for `Cc1nc(-c2ccc(-c3ccc(C(=O)N4CCc5cc6c(cc54)C4(CCN(C)CC4)CO6)cc3)c(C)c2)no1`, the cytotoxicity call was “active”.

For `CNc1ccccc1C(=O)O`, the cytotoxicity call was “inactive”.

For `COC(=O)C[C@@H]1CC[C@H]2NC[C@@H](O)COC[C@@H]2O1`, the cytotoxicity call is “inactive”.

With `CC(C)[C@@H]1NC[C@@H]2CCCN2C1=O`, the cytotoxicity call was “inactive”.

In the case of `Cc1cc(N2CCN(C)CC2)ncn1`, the cytotoxicity call was “inactive”.

With `O=C(NC(=O)c1c(F)cccc1F)Nc1ccc(Cl)cc1`, the cytotoxicity call is “inactive”.

Take `COC(=O)[C@]1(Cc2ccccc2N=[N+]=[N-])N=C(c2ccc(OCCCO)cc2)O[C@@H]1c1ccccc1CN=[N+]=[N-]`: the cytotoxicity call is “inactive”.

In the case of `N#C[C@]1(O)CN2CCC1CC2`, the cytotoxicity call was “inactive”.

With `CC(=O)OC(C)(C)/C=C/C(=O)C(C)(O)[C@H]1[C@H](O)C[C@@]2(C)[C@H]3CC=C4[C@@H](C[C@H](O)C(=O)C4(C)C)[C@]3(C)C(=O)C[C@]12C` (stereo partly specified), the cytotoxicity call was “inactive”.

On to `Oc1cc(Cl)ccc1Oc1ccc(Cl)cc1Cl` [listing 2 of 2 here], for which the cytotoxicity call was “inactive”.

Take `Cc1cccc(N2CCNCC2)n1`: the cytotoxicity call is “inactive”.

For `O=C(NC(=O)c1c(F)cccc1F)Nc1cc(Cl)c(OC(F)(F)C(F)C(F)(F)F)cc1Cl` (stereo unspecified), the cytotoxicity call is “inactive”.

For the molecule `Cc1ccc(OC(=O)N(C)C[C@H]2OCc3ccccc3-c3c(n(C)c4ccccc34)C(=O)N([C@H](C)CO)C[C@@H]2C)cc1`, the cytotoxicity call is “active”.

Consider `CC1=C(O)C(=O)C=C2C1=CC=C1C2(C)CCC2(C)C3CC(C)(C(=O)O)CCC3(C)CCC12C` (stereo unspecified), for which the cytotoxicity call was “active”.

In the case of `Cl.OC1CCCCC1N1CCC(c2ccccc2)CC1` (stereo unspecified), the cytotoxicity call was “inactive”.

In the case of `NC1(c2ccc(Cl)cc2)CC1`, the cytotoxicity call is “inactive”.

As to `CCC(=O)CCCCC[C@@H]1NC(=O)[C@H]2CCCCN2C(=O)[C@H]([C@H](C)CC)NC(=O)[C@H](Cc2cn(OC)c3ccccc23)NC1=O`, the cytotoxicity call is “active”.

For the molecule `C[C@@H]1O[C@@H](O[C@H]2CC[C@]3(C=O)[C@H]4CC[C@]5(C)[C@@H](C6=CC(=O)OC6)CC[C@]5(O)[C@@H]4CC[C@]3(O)C2)[C@H](O)[C@H](O)[C@H]1O`, the cytotoxicity call was “active”.

Take `O=C1CO[C@H]2CNC[C@@H]2N1CC1CCCC1`: the cytotoxicity call was “inactive”.

Take `O=C(CCCN1CCC2(CC1)C(=O)N(Cc1cccc(F)c1)CN2c1ccccc1)c1ccc(F)cc1`: the cytotoxicity call was “inactive”.

For `CC1(C)C(=O)C=CC2(C)C1CC(O)C1(C)C2CCC2(C)C(c3ccoc3)OC(=O)C3OC321` (stereo unspecified), the cytotoxicity call was “inactive”.

In the case of `CC[C@@]1(O)C[C@H](O[C@H]2C[C@H](N(C)C)[C@H](O)[C@H](C)O2)c2c(cc3c(c2O)C(=O)c2c(O)ccc(O)c2C3=O)[C@H]1C(=O)OC`, the cytotoxicity call is “inactive”.

In the case of `CC1(C)S[C@@H]2[C@H](N)C(=O)N2[C@H]1C(=O)O`, the cytotoxicity call is “inactive”.

As for `Cl.Cn1c(CCCC(=O)O)nc2cc(N(CCCl)CCCl)ccc21`, the cytotoxicity call was “inactive”.

On to `CCC(C)C1OC2(C=CC1C)CC1CC(CC=C(C)C(OC3CC(OC)C(OC4CC(OC)C(O)C(C)O4)C(C)O3)C(C)C=CC=C3COC4C(O)C(C)=CC(C(=O)O1)C34O)O2` (stereo unspecified) [ABAMECTIN (avermectin B1a shown) ], for which the cytotoxicity call was “inactive”.

With `NCCN1CCN(c2ccc(F)cc2)CC1`, the cytotoxicity call was “inactive”.

Turning to `NCC(=O)c1ccccc1`, the cytotoxicity call was “inactive”.

Take `COC1=CC(=O)OC(C=Cc2ccccc2)C1` (stereo unspecified): the cytotoxicity call is “inactive”.

In the case of `CCCC(C)C1(CC)C(=O)N=C([S-])NC1=O.[Na+]` (stereo unspecified), the cytotoxicity call was “inactive”.

`Cc1cc(OC(=O)N(C)C)cc(=O)n1C`: the cytotoxicity call was “inactive”.

For the origin of these results see the antibiotic and cytotoxicity screens of Wong et al. (2023).
